# Values without a mark were called inactive. Inconclusive results are not listed. Entries that show only a call come without a potency. The source made the active and inactive calls. Unless noted, calls follow the shape of the dose curve; as a rule, active = well fitted curve in the direction sought with a large enough effect; inconclusive = small, poorly fitted or top-dose-only effect, or another doubt; inactive = no such curve, though single readings can be large; an effect the other way counts as inactive or inconclusive.
# Experiments:
# [1] = molecular target: Glutathione peroxidase 1 (Homo sapiens) (UniProt P07203); assay: Primary qHTS Assay for Inhibitors of Recombinant Selenoprotein Glutathione Peroxidase 1 (GPX1) (AID 1845191); also: nearly all actives have a fitted effect of over 65% in size
# How it was run: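 10 nM GPX1 + cpd, 30 min RT; start w/ 1 mM GSH, 0.5 mM cumene hydroperoxide, 0.5 mM NADPH, 100 nM GR, 0.01% BSA; buffer 50 mM Tris-HCl pH 7.5, 2 mM EDTA, 150 mM NaCl; Fl 340/450, 0 & 15 min.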
# [2] = AP1 Signaling Pathway (AID 357; active = well fitted curve in either direction with a large enough effect, not every such curve was filed as active;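 also: ME-180 reporter cells stimulated with EGF at its EC50 level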); settings: ME-180 AP-1-bla reporter, EGF-induced, beta-lactamase ratio, 5 h; at 7.69 µM (top of the series) unless noted
# How it was run: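 First, ME-180 AP-1-bla cells were cultured overnight at 37 °C in low-serum Opti-MEM. Next, titrated compounds with EC50 EGF were incubated 5 hours. Finally, CCF4 was added for 2.5 hours and the 460/530 nm ratio recorded.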
# [3] = molecular target: Cytochrome P450 1A2 (Homo sapiens) (UniProt P05177); assay: p450-cyp1a2 (AID 410; calls by dose curve; also: potency is read from the fitted curve at half-maximal effect)
# How it was run: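 Luminescent readout of luciferin formed from Luciferin-ME by human CYP1A2; data normalized against complete inhibition by 57 uM furafylline. Enzyme 20nM, substrate 100uM at Km, 100mM KPO4 buffer, 60 min reaction at room temperature.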
# [4] = NFAT Signaling Pathway (AID 444; active = well fitted curve in either direction with a large enough effect, not every such curve was filed as active;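 also: carbachol stimulus at about its EC50 of 1 µM final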); settings: Jurkat NFAT-bla M1, carbachol, beta-lactamase ratio, 5 h; at 7.69 µM (top of the series) unless noted
# How it was run: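 Read-out: CCF4 FRET ratio (460 nm/530 nm) after 1 h RT dye loading, used for %activity and AC50 from titration series. Cells: Jurkat NFAT-β-lactamase/M1 line, treated with compound plus 1 uM carbachol for 5 h, 37 °C.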
# [5] = Stat Signaling Pathway (AID 446; active = well fitted curve in either direction with a large enough effect, not every such curve was filed as active;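 also: ME-180 cervical cancer cells given 40 pM IL-6 alongside compound; SIE-controlled beta-lactamase reporter measured as 460/530 nm FRET emission ratio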)
# How it was run: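 Reporter line: ME-180 cervical carcinoma, SIE-beta-lactamase. Treatment: compound with 40 pM IL-6, 5 hrs, 37 C, in low-serum OPTI-MEM with 10 mM HEPES pH 7.3. Detection: 460/530 nm fluorescence.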
# [6] = molecular target: Glucocorticoid receptor (Homo sapiens) (UniProt P04150); assay: GR-EFC Redistribution (AID 451; calls by dose curve; also: potency is read from the fitted curve at half-maximal effect); settings: CHO-K1 GR-EFC translocation, beta-gal luminescence, 2 h
# How it was run: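 Translocation of GR-ED fusion to nuclear EA restores b-gal, read by luminescence after 1 h room-temperature detection. Engineered CHO-K1 biosensor cells, 1,000/well, exposed 2 h at 37 C to titrations up to 46 uM final.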
# [7] = molecular target: Mitogen-activated protein kinase 10 (Mus musculus) (UniProt Q61831); assay: JNK3 AlphaScreen Assay (AID 530; active = well fitted curve in either direction with a large enough effect, not every such curve was filed as active;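 also: kinase came from lysate of stimulated human HepG2 cells; signal reports phosphorylation of biotinylated GST-cJun 1-79 at Ser73 with 10 µM ATP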)
# How it was run: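 Compound titrations were preincubated 15 minutes at room temperature with substrate, antibody and pre-activated JNK3-containing HepG2 lysate. Reactions were started with 10 uM ATP and stopped with EDTA-containing bead buffer for AlphaScreen detection.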
# [8] = molecular target: Cytochrome P450 3A4 (Homo sapiens) (UniProt P08684); assay: qHTS Assay for Inhibitors and Substrates of Cytochrome P450 3A4 (AID 884); also: potency is read from the fitted curve at half-maximal effect; nearly all actives have a fitted effect of over 50% in size
# How it was run: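 20 nM human CYP3A4 with 25 uM Luciferin-PPXE (at KM) in 200 mM KPO4, preincubated 10 min with compound; NADPH regeneration started a 60 min RT reaction. Luciferin detected by luminescence, normalized to 57 uM ketoconazole as full inhibition.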
# [9] = molecular target: Cytochrome P450 3A4 (Homo sapiens) (UniProt P08684); assay: qHTS Assay for Activators of Cytochrome P450 3A4 (AID 885); also: nearly all actives have a fitted effect of over 65% in size
# How it was run: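 Signal was normalized against complete inhibition by 57 uM ketoconazole. The reaction used 20nM CYP3A4 with 25uM Luciferin-PPXE, 10-min compound preincubation and a 60-min NADPH-supported step at RT.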
# [10] = molecular target: Cytochrome P450 2C19 (Homo sapiens) (UniProt P33261); assay: qHTS Assay for Inhibitors and Substrates of Cytochrome P450 2C19 (AID 899); also: potency is read from the fitted curve at half-maximal effect; nearly all actives have a fitted effect of over 60% in size
# How it was run: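 Reactions contain 5nM enzyme, 10uM Luciferin-H EGE (KM) and 50mM KPO4; compound preincubates 10 min at 37C, NADPH regeneration starts turnover for 60 min. Luminescence after detection reagent gives activity.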
# [11] = molecular target: Dual specificity protein kinase CLK4 (Homo sapiens) (UniProt Q9HAZ1); assay: qHTS Assay for Inhibitors of CDC-like Kinase 4 (ADP-FP Assay) (AID 1795); also: nearly all actives have a fitted effect of over 60% in size; also: potency is read from the fitted curve at half-maximal effect;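 as to activity change, negative = inhibition: recombinant human CLK4 phosphorylating RS repeat peptide at 1 µM ATP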
# How it was run: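 Inhibition of ADP formation by 6.25 nM Clk4 is measured using 1 uM ATP and 100 uM RS repeat peptide over one hour. Produced ADP displaces a fluorescent tracer from antibody, lowering polarization.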
# [12] = molecular target: Glucocorticoid receptor (Homo sapiens) (UniProt P04150); assay: GR-GFP Redistribution (AID 450;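 active = compounds whose dose series gives a full or clear partial fitted curve of increased nuclear translocation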; also: potency is read from the fitted curve at half-maximal effect); settings: U2OS GR-GFP nuclear translocation, laser cytometry, 2 h
# [13] = molecular target: 3',5'-cyclic-AMP phosphodiesterase 4B (Homo sapiens) (UniProt Q07343); assay: qHTS Assay for Inhibitors of PDE-IV (AID 607; active = well fitted activation curve with a large enough effect in the main read-out, with a control signal flat, not every such curve was filed as active)
# How it was run: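 Cell-based read-out of cAMP via a modified cyclic nucleotide-gated channel and membrane potential dye (535/590 nm) in HEK293 cells expressing PDE4 endogenously. Compounds tested up to 22.9 uM final; 100 uM RO 20-1724 reference.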
# [14] = molecular target: Ubiquitin carboxyl-terminal hydrolase 1 (Homo sapiens) (UniProt O94782); assay: Inhibitors of USP1/UAF1: Pilot qHTS (AID 504865);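 also: rhodamine fluorescence freed from ubiquitin-rhodamine substrate followed over time; top concentration of the series differs between compounds; nearly all actives have a fitted effect of over 35% in size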
# How it was run: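 Kinetic fluorescence assay: 1nM USP1/UAF1, 15 min compound preincubation, then 150nM Ub-Rho; 480/540 nm.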
# Cytochrome P450 3A4 (Homo sapiens), sequence (P08684 whole entry, looked up): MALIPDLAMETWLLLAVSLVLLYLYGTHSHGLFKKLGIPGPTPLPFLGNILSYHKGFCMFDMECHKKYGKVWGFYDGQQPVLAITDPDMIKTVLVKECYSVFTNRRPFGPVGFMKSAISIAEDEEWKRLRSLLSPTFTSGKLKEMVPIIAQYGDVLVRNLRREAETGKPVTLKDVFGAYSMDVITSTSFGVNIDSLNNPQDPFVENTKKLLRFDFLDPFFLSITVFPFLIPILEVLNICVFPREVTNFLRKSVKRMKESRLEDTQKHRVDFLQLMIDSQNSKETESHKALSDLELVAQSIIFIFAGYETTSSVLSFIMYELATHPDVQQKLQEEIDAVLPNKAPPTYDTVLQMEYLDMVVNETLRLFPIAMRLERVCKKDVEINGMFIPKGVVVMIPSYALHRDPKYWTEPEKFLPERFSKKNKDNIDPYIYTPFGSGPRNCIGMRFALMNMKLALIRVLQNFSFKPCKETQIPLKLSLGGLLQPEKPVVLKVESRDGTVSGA
# Glutathione peroxidase 1 (Homo sapiens), sequence (P07203 whole entry, looked up): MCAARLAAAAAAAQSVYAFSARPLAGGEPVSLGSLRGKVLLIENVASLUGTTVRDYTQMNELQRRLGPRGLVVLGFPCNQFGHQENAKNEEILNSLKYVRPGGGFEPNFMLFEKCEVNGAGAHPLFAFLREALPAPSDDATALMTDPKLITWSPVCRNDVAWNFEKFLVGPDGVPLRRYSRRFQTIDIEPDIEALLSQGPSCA
# Glucocorticoid receptor (Homo sapiens), sequence (P04150 whole entry, looked up, the tested form may be a part): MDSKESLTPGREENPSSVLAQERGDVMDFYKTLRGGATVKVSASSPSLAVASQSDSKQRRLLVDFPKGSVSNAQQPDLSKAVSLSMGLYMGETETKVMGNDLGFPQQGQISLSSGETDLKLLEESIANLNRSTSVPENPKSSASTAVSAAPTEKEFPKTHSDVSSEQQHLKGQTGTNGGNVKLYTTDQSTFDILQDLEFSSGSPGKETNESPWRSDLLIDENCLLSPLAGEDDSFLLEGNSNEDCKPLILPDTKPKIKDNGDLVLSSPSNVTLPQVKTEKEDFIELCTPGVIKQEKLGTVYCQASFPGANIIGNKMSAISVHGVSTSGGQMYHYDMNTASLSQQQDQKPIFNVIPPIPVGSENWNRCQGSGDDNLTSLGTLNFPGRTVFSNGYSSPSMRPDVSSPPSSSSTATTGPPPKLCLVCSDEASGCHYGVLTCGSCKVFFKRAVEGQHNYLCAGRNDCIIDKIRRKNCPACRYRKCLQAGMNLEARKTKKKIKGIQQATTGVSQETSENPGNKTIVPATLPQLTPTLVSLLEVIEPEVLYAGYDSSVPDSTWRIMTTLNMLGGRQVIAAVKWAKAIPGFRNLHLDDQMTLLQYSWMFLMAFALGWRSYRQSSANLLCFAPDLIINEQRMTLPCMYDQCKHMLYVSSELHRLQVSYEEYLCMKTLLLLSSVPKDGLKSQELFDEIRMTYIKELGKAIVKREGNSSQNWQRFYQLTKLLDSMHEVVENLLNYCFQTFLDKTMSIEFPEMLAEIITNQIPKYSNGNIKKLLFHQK
# Dual specificity protein kinase CLK4 (Homo sapiens), sequence (Q9HAZ1 whole entry, looked up): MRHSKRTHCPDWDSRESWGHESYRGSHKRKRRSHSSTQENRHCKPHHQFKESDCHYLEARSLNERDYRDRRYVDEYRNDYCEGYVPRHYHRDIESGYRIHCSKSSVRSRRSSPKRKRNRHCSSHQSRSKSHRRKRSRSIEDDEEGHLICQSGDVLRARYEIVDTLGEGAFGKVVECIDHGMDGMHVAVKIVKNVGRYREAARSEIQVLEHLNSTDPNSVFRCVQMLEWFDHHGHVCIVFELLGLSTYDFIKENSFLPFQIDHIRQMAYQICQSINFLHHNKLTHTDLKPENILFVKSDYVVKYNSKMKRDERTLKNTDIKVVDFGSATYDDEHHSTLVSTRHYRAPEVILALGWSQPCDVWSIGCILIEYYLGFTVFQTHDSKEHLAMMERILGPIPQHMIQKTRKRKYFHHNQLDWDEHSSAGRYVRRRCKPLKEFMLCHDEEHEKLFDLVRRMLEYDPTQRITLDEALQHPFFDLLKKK
# Cytochrome P450 1A2 (Homo sapiens), sequence (P05177 whole entry, looked up): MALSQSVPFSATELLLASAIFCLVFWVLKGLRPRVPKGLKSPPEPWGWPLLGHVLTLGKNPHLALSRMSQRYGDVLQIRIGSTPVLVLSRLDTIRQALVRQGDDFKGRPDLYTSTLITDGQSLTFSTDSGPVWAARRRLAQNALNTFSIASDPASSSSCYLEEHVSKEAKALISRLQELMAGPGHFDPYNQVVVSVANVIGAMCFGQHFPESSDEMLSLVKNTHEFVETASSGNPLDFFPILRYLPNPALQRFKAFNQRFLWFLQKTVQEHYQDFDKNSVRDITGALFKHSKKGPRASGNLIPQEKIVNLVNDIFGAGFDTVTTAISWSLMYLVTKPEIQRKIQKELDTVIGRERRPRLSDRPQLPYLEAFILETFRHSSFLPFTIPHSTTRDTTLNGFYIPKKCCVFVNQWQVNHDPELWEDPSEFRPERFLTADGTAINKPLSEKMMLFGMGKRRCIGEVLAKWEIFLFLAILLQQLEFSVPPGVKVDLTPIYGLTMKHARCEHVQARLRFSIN
# Cytochrome P450 2C19 (Homo sapiens), sequence (P33261 whole entry, looked up): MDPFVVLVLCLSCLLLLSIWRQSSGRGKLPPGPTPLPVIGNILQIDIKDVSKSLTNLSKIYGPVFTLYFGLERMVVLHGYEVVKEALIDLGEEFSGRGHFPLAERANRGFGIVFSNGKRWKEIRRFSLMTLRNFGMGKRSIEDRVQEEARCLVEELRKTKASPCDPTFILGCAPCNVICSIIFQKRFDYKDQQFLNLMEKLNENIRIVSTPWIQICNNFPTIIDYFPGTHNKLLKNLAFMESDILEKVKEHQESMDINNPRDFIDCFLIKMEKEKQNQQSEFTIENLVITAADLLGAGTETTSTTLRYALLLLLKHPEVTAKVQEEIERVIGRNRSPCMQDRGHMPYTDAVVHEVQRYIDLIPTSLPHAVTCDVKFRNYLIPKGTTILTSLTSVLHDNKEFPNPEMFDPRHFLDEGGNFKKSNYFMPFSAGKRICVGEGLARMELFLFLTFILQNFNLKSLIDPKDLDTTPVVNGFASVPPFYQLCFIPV
# 3',5'-cyclic-AMP phosphodiesterase 4B (Homo sapiens), sequence (Q07343 whole entry, looked up): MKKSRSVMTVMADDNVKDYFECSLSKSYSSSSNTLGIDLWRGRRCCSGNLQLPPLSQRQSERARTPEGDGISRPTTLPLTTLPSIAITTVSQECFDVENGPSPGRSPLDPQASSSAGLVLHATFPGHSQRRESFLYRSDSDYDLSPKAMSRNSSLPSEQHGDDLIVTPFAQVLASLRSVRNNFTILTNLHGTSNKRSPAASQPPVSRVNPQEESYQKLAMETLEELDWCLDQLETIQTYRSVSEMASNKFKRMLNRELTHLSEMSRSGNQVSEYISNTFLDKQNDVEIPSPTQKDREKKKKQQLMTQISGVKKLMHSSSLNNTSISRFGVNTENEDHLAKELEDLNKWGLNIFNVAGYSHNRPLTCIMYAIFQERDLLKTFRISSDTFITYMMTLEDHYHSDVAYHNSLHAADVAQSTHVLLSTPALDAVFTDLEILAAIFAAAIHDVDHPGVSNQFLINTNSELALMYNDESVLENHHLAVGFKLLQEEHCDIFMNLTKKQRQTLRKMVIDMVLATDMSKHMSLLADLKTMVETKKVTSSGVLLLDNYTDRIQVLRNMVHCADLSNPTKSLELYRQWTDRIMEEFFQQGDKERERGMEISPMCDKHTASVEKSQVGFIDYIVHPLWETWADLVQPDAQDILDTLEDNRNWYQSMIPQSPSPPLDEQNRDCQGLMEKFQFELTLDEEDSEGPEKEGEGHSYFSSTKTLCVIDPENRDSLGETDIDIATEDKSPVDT
# Ubiquitin carboxyl-terminal hydrolase 1 (Homo sapiens), sequence (O94782 whole entry, looked up): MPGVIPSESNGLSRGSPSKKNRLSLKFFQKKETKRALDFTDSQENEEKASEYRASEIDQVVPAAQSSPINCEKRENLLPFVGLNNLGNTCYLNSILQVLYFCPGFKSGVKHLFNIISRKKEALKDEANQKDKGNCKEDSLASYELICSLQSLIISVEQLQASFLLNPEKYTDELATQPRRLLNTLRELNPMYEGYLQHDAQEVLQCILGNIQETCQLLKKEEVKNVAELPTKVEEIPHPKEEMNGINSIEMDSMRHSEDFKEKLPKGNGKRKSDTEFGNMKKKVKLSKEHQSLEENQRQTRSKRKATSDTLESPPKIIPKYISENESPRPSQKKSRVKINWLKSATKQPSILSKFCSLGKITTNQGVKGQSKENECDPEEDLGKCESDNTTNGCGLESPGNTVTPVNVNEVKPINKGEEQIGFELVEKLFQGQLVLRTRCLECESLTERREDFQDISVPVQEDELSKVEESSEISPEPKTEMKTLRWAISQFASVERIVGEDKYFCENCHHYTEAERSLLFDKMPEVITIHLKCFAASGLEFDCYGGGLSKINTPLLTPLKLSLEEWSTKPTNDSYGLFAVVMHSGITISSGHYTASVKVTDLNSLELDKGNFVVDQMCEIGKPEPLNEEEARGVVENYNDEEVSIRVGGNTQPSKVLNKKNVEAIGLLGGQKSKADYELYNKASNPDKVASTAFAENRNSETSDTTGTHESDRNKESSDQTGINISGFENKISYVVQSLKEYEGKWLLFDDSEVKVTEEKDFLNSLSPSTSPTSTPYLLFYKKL
smiles,measurement,setting,value
C/C=C(\C)C(=O)O,Potency,[1],inactive
Oc1c(Br)cc(Br)cc1CNC1CCC(O)CC1 (stereo unspecified),Potency,[1],inactive
Clc1ccccc1-c1nc(Nc2ccncc2)c2ccccc2n1,"activity change, negative = inhibition",[2],-2.96%
same,Potency,[3],0.501 µM (active)
same,"activity change, negative = inhibition",[4],8.97%
same,outcome,[5],inactive
same,Potency,[6],> 46 µM
same,Potency,[7],inactive
same,Potency,[8],3.98 µM (active)
same,outcome,[9],inactive
same,Potency,[10],5.01 µM (active)
same,Potency,[11],10 µM (active)
CNC(=O)c1ccccc1Oc1nc(Nc2cc(OC)c(OC)c(OC)c2)ncc1Br,Potency,[1],inactive
Cc1ccc2nc(-c3ccc(Cl)c(NC(=O)c4ccc5c(c4)OCCO5)c3)oc2c1,Potency,[1],inactive
Nc1ccccc1NC(=O)CCCCCCC(=O)Nc1ccccc1,Potency,[1],inactive
O=C(Cn1c(=O)oc2cc(S(=O)(=O)N3CCCCC3)ccc21)NCc1ccc(Cl)cc1,Potency,[1],inactive
CC(C)Oc1ccc(-c2c[nH]cc2CN(C)CCN)cc1,Potency,[1],inactive
Cc1cc(Nc2cccc(Cl)c2)nc2ccc(NC(=O)Cc3cccc(C(F)(F)F)c3)cc12,Potency,[1],inactive
Cc1nc2c(c(C)c1CCC(=O)N1CCN(c3ccccc3)CC1)c(=O)n(C)c(=O)n2C,Potency,[1],inactive
Cn1cc(C2=C(c3cn(CCCN)c4ccccc34)C(=O)NC2=O)c2ccccc21,Potency,[1],inactive
C=CS(=O)(=O)N1CCCN(c2cc(NCCC(=O)O)nc(-c3ccccn3)n2)CC1,Potency,[1],inactive
COc1ccc(C(=O)Nc2ccc3oc(-c4ccc(F)cc4Cl)nc3c2)cc1,Potency,[1],inactive
COc1ccccc1-c1nc(N2CCN(C)CC2)c2ccccc2n1,"activity change, negative = inhibition",[2],9.75%
same,Potency,[3],12.6 µM (active)
same,"activity change, negative = inhibition",[4],4.89%
same,outcome,[5],inactive
same,Potency,[12],> 46 µM
same,Potency,[7],inactive
same,Potency,[13],inactive
same,outcome,[9],inactive
same,Potency,[11],inactive
same,Potency,[14],inactive
OCCN1CCN(C(c2ccc(Cl)cc2Cl)c2sc3nc(-c4ccco4)nn3c2O)CC1 (stereo unspecified),Potency,[1],inactive
CC[C@@]1(O)CC2CN(CCc3c([nH]c4ccccc34)[C@](C(=O)OC)(c3cc4c(cc3OC)N(C)C3[C@@](O)(C(N)=O)[C@H](O)[C@]5(CC)C=CCN6CC[C@@]43[C@@H]65)C2)C1 (stereo partly specified),Potency,[1],inactive
C[C@]12C=CC(=O)C=C1CC[C@@H]1[C@@H]2[C@@H](O)C[C@@]2(C)[C@H]1CC[C@]2(O)C(=O)COC(=O)c1cccc(S(=O)(=O)O)c1,Potency,[1],inactive
O=C1NC(Nc2ccccc2)=N/C1=C\c1ccc2c(c1)OCO2,Potency,[1],inactive
CC(C)C(=O)SCCCCCCC(=O)Nc1nc(-c2ccccc2)cs1,Potency,[1],inactive
N#Cc1ncccn1,Potency,[1],inactive
O=C1Cc2ccccc2N1,Potency,[1],inactive
O=C(Cn1ncc2c1-c1ccccc1OC2)N1CCN(c2ccccc2)CC1,Potency,[1],inactive
Cc1ccc(-c2nc(-c3cc4cccc(OCc5cccc(C)c5)c4oc3=O)no2)cc1,Potency,[1],inactive

# Reference: PubChem BioAssay (NCATS)
